We go through 13 molecules from PubChem BioAssay (NCI).

Compounds without any hit were thinned out: in the full panel of roughly 83,000, 20% have a hit.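 For each line, cells grew in 96-well plates with the test compound present at a single concentration for 48 hours.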 Unmarked numbers belong to inactive results. The source made the active and inactive calls. The calls were made as follows: active = growth percent below 10; inactive = the rest.

Test systems include NCI-H23 lung; NCI-H226 lung; NCI-H322M lung; NCI-H460 lung; NCI-H522 lung; A549/ATCC NSCLC; 786-0 renal; COLO 205 colon; DU-145 prostate; K-562 leukemia; MALME-3M melanoma; MDA-MB-231 breast; RXF 393 renal; SF-268 CNS; SF-295 CNS; SF-539 CNS; UACC-257 melanoma; M14 melanoma; HOP-92 NSCLC.
Holding throughout (test): NCI-60 one-dose screen, 48 h (100 = growth as untreated, 0 = no growth, -100 = all killed)
Holding throughout (conditions): 10 µM unless noted

As to `C/C(=N\Nc1ccc([N+](=O)[O-])cn1)c1ccc(N)cc1`, the growth was 109% in the test on NCI-H23 lung; 109% in the test with NCI-H226 lung; 120% with NCI-H322M lung; 110% with NCI-H460 lung; 85.8% in the test on NCI-H522 lung; 96.1% in the test with A549/ATCC NSCLC. Besides, the growth is 99.7% in the test on 786-0 renal; 104% with COLO 205 colon; 116% in the test with DU-145 prostate; 13.8% in the test with K-562 leukemia; 133% in the test on MALME-3M melanoma; 88.9% in the test on MDA-MB-231 breast. Besides, the growth in the test with RXF 393 renal was 132%; in the test with SF-268 CNS, 94.4%; in the test on SF-295 CNS, 128%; in the test on SF-539 CNS, 93.7%; with UACC-257 melanoma, 105%; in the test on M14 melanoma, 106%.

As for `CCSc1cnnc2ccccc12`, the growth was 101% in the test with NCI-H23 lung; 101% in the test on NCI-H226 lung; 118% in the test on NCI-H322M lung; 118% with NCI-H460 lung; 97.8% in the test with NCI-H522 lung; 108% in the test with A549/ATCC NSCLC. Further, the growth in the test with 786-0 renal is 109%; in the test with COLO 205 colon, 111%; in the test with DU-145 prostate it was 113%; in the test on K-562 leukemia, 85.7%; in the test with MALME-3M melanoma, 124%; with MDA-MB-231 breast, 103%. Further, the growth is 123% in the test on RXF 393 renal; 102% in the test with SF-268 CNS; 117% in the test on SF-295 CNS; 106% in the test with SF-539 CNS; 113% with UACC-257 melanoma; 105% in the test with M14 melanoma.

As to `COc1cccc(C2C(C#N)=C(N)Oc3cc4c(cc32)OCO4)c1` (stereo unspecified), the growth in the test with NCI-H23 lung was 9.81% (active); in the test with NCI-H226 lung, -7.07% (active); in the test on NCI-H322M lung, 37.6%; in the test with NCI-H460 lung it was 7.64% (active); in the test with NCI-H522 lung, 11.5%; in the test on A549/ATCC NSCLC, 21.4%. Moreover, the growth with 786-0 renal is 29.9%; in the test with COLO 205 colon it was -47.1% (active); in the test on DU-145 prostate it was 1.58% (active); in the test with MALME-3M melanoma, 39.8%; with MDA-MB-231 breast, 30.2%; in the test with RXF 393 renal, 2.45% (active). Also, the growth was 29.9% in the test with SF-268 CNS; 7.47% (active) with SF-295 CNS; 4.53% (active) with SF-539 CNS; 57.4% in the test with UACC-257 melanoma; 0.938% (active) in the test with M14 melanoma.

`COc1ccc(C2c3cccn3-c3ccccc3N2C(C)=O)cc1` (stereo unspecified): the growth in the test with NCI-H23 lung is 99.3%; in the test with NCI-H226 lung, 97.3%; in the test on NCI-H322M lung, 82.6%; in the test with NCI-H460 lung, 97.4%; in the test on NCI-H522 lung it was 122%; in the test with A549/ATCC NSCLC, 110%. Further, the growth in the test on 786-0 renal was 106%; with COLO 205 colon, 100%; with DU-145 prostate, 108%; with K-562 leukemia, 42%; in the test on MALME-3M melanoma, 93%; in the test on MDA-MB-231 breast, 103%. Besides, the growth was 99.2% in the test on RXF 393 renal; 95.8% in the test on SF-268 CNS; 98.7% with SF-295 CNS; 108% in the test on SF-539 CNS; 109% with UACC-257 melanoma; 96.2% in the test on M14 melanoma.

On to `O=C1C(Cl)=C(Nc2cccc3ccccc23)C(=O)c2ccccc21`, for which the growth in the test on NCI-H23 lung is 73.6%; with NCI-H226 lung, 87.8%; in the test on NCI-H322M lung, 83.1%; in the test on NCI-H460 lung, 90.7%; in the test with NCI-H522 lung it was 44.7%; in the test with A549/ATCC NSCLC, 87.9%. In addition, the growth is 90% in the test on 786-0 renal; 88.9% with COLO 205 colon; 111% with DU-145 prostate; 26.6% in the test on K-562 leukemia; 53.4% with MALME-3M melanoma; 57.5% with MDA-MB-231 breast. Besides, the growth was 120% in the test on RXF 393 renal; 85.5% with SF-268 CNS; 95.1% with SF-295 CNS; 107% in the test on SF-539 CNS; 74.7% with UACC-257 melanoma; 87.8% with M14 melanoma.

Turning to `CCOC(=O)C1=C(C(=O)OCC)N(c2cc(OC)c(OC)c(OC)c2)C(N)=C(C#N)C1c1cc(=O)[nH]c2ccccc12` (stereo unspecified), the growth in the test with NCI-H23 lung is 104%; in the test on NCI-H226 lung it was 96.7%; with NCI-H322M lung it was 97.3%; in the test with NCI-H460 lung, 105%; in the test with NCI-H522 lung, 90.2%; in the test on A549/ATCC NSCLC it was 105%. In addition, the growth was 101% in the test with 786-0 renal; 111% in the test on COLO 205 colon; 104% in the test with DU-145 prostate; 104% in the test with MALME-3M melanoma; 87.8% in the test with MDA-MB-231 breast; 99.5% in the test with RXF 393 renal. Besides, the growth in the test with SF-268 CNS was 91.1%; in the test with SF-295 CNS it was 94.3%; in the test with SF-539 CNS, 87.7%; in the test with UACC-257 melanoma it was 101%; in the test with M14 melanoma it was 105%.

For `CCCCCc1c(C)[nH]c(/C=C2\N=C(c3ccc[nH]3)C=C2Oc2ccc(OC)cc2)c1C`, the growth in the test on NCI-H23 lung was -67.1% [100 µM] (active); in the test on NCI-H226 lung, -15.7% [100 µM] (active); with NCI-H322M lung, -6.72% [100 µM] (active); in the test on NCI-H460 lung, -46.1% [100 µM] (active); with HOP-92 NSCLC it was -12.6% [100 µM] (active); with 786-0 renal it was -92.2% [100 µM] (active). Further, the growth was -83.9% [100 µM] (active) in the test with COLO 205 colon; -59.2% [100 µM] (active) in the test with DU-145 prostate; -14.6% [100 µM] (active) in the test with K-562 leukemia; -75.4% [100 µM] (active) with MALME-3M melanoma; -71.2% [100 µM] (active) with MDA-MB-231 breast; -68.3% [100 µM] (active) in the test with RXF 393 renal. The growth is -83.5% [100 µM] (active) in the test with SF-268 CNS, -82.1% [100 µM] (active) with SF-295 CNS and -94.7% [100 µM] (active) in the test on M14 melanoma.

Turning to `COc1ccc(-c2cc(-c3cn(-c4cccc(Cl)c4)nc3-c3ccc(OC)cc3)[nH]c(=S)n2)cc1`, the growth was 83% with NCI-H23 lung; 85.8% in the test on NCI-H226 lung; 95.5% in the test with NCI-H322M lung; 33.5% in the test with NCI-H460 lung; 77.7% in the test on NCI-H522 lung; 50.4% in the test with A549/ATCC NSCLC. Further, the growth was 96.5% in the test with 786-0 renal; 86.6% in the test with COLO 205 colon; 50.1% in the test on DU-145 prostate; 101% with K-562 leukemia; 90.9% in the test with MALME-3M melanoma; 67.7% with MDA-MB-231 breast. Moreover, the growth in the test with RXF 393 renal was 102%; in the test on SF-268 CNS, 70.6%; in the test with SF-295 CNS, 93%; in the test on SF-539 CNS it was 92.2%; in the test on UACC-257 melanoma it was 71.5%; in the test on M14 melanoma, 92%.

As to `CCOC(=O)Cc1cc(Br)c(OCc2ccccc2)c(Br)c1`, the growth with NCI-H23 lung was 94.1%; in the test with NCI-H226 lung, 88.4%; in the test with NCI-H322M lung it was 102%; with NCI-H522 lung, 80.3%; in the test on A549/ATCC NSCLC, 104%; with 786-0 renal it was 92.8%. For the same molecule, the growth with COLO 205 colon was 127%; in the test with DU-145 prostate it was 115%; in the test on K-562 leukemia it was 86%; in the test with MALME-3M melanoma, 106%; with MDA-MB-231 breast it was 89.1%; in the test with RXF 393 renal, 96.4%. For the same molecule, the growth was 106% in the test on SF-268 CNS; 92.3% in the test on SF-295 CNS; 106% in the test with SF-539 CNS; 99.6% with UACC-257 melanoma; 99.6% in the test on M14 melanoma.

Consider `CC(=O)Nc1ccc(/C=N/N2CCCCCC2)cc1`, for which the growth was 103% in the test on NCI-H23 lung; 92% in the test with NCI-H226 lung; 101% in the test on NCI-H322M lung; 106% in the test with NCI-H460 lung; 103% in the test with NCI-H522 lung; 94.3% in the test on A549/ATCC NSCLC. In addition, the growth with 786-0 renal is 90.9%; in the test with COLO 205 colon, 110%; in the test with DU-145 prostate, 102%; in the test on MALME-3M melanoma, 99.7%; in the test on MDA-MB-231 breast, 74.7%; with RXF 393 renal, 105%. The growth with SF-268 CNS was 99.4%; with SF-295 CNS, 94.3%; with SF-539 CNS, 83.6%; in the test on UACC-257 melanoma, 114%; in the test on M14 melanoma it was 106%.

Take `COc1ccc(-n2c(COc3ccc(F)cc3)n[nH]c2=S)cc1`: the growth with NCI-H23 lung was 112%; with NCI-H226 lung, 101%; with NCI-H322M lung it was 96.8%; in the test with NCI-H460 lung, 110%; in the test on NCI-H522 lung, 90.3%; in the test on A549/ATCC NSCLC, 131%. The growth with 786-0 renal was 102%; with COLO 205 colon, 116%; in the test with DU-145 prostate it was 112%; with K-562 leukemia, 129%; in the test on MALME-3M melanoma, 115%; in the test on MDA-MB-231 breast, 89.3%. Further, the growth was 80.3% with RXF 393 renal; 97.8% with SF-268 CNS; 74.1% in the test with SF-295 CNS; 101% with SF-539 CNS; 186% in the test with UACC-257 melanoma; 112% in the test with M14 melanoma.

As to `Cc1ccc(NC(=O)c2sc3nc4c(cc3c2N)C(=O)CCC4)cc1Cl`, the growth with NCI-H23 lung was 100%; with NCI-H226 lung, 102%; with NCI-H322M lung, 109%; with NCI-H460 lung, 106%; with A549/ATCC NSCLC it was 101%; in the test with 786-0 renal, 104%. The growth in the test with COLO 205 colon is 128%; in the test on DU-145 prostate, 109%; in the test on K-562 leukemia, 93%; in the test with MALME-3M melanoma, 112%; with MDA-MB-231 breast, 113%; with RXF 393 renal, 117%. Moreover, the growth is 115% in the test with SF-268 CNS; 80% in the test with SF-295 CNS; 102% in the test on SF-539 CNS; 95.1% in the test on UACC-257 melanoma; 122% in the test with M14 melanoma.

`CC(C)(C)[Si](C)(C)OC1[C@@H](CNC(N)=O)O[C@@H](n2cnc3c(NC(=O)Nc4ccccc4)ncnc32)[C@H]1O[Si](C)(C)C(C)(C)C` (stereo partly specified): the growth with NCI-H23 lung was 62.4%; with NCI-H226 lung, 75.9%; in the test on NCI-H322M lung, 119%; in the test with NCI-H460 lung, 5.08% (active); in the test with NCI-H522 lung it was 63.8%; with A549/ATCC NSCLC it was 37.6%. Also, the growth in the test on 786-0 renal was 58.8%; in the test on COLO 205 colon it was 9.85% (active); with DU-145 prostate, 72.6%; in the test on K-562 leukemia it was 35.2%; with MALME-3M melanoma, 75.4%; in the test on MDA-MB-231 breast, 77.9%. Moreover, the growth is 6.77% (active) with RXF 393 renal; 48.3% in the test on SF-268 CNS; 64.7% with SF-295 CNS; 68.1% with SF-539 CNS; 78.6% in the test with UACC-257 melanoma; 54.3% in the test on M14 melanoma.
